Key:
Assay in all cases: DAPPL (digital affinity profiling via proximity ligation, sequencing); 10 mM Tris-HCl pH 7.5, 50 mM NaCl, 1 mM DTT, 4% glycerol, room temperature, 30 min; GST-TFs on glutathione beads, 16-mer random dsDNA library, 0.1% formaldehyde crosslink after washing; high values mean tight binding
GABPA = biological target: T1, GABPA (Homo sapiens, UniProt Q06546 1-454); details: protein: recombinant; tags: N-terminal GST; dsDNA, one strand shown
T1 sequence: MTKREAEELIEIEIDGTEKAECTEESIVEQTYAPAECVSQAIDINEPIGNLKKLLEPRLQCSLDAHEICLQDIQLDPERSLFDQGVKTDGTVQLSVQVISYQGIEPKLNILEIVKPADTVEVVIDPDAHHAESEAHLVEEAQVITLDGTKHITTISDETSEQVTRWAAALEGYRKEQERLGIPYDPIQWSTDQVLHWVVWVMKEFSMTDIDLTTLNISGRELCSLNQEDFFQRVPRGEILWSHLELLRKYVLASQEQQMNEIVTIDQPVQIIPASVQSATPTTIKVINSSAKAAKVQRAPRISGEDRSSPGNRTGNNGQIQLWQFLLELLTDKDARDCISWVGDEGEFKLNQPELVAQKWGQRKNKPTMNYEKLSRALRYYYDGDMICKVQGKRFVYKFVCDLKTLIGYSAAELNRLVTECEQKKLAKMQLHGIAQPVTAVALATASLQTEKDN
How it was run: (§1)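 Sequencing on an Illumina NextSeq500 followed washing, crosslinking with 0.1% formaldehyde, proximity ligation (BsaI/T4 ligase, 1 h, 37 °C) and PCR amplification of pools that had been incubated for 30 min at room temperature with 200 nmole of a random double-stranded 16-mer DNA library in Tris/NaCl/DTT/glycerol buffer. Each pool held DNA-barcoded human transcription factors, expressed in yeast as GST fusions and captured on glutathione beads, plus a tag-only sample. Binding signal is a hexamer's read frequency for a factor divided by its frequency in the tag-only sample.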

ELF1 = ELF1 (Homo sapiens, UniProt P32519 1-619); details: protein: recombinant; tags: N-terminal GST; dsDNA, one strand shown
How it was run: as §1

EHF = biological target: T2, EHF (Homo sapiens, UniProt Q9NZC4 1-300); details: protein: recombinant; tags: N-terminal GST; dsDNA, one strand shown
T2 sequence: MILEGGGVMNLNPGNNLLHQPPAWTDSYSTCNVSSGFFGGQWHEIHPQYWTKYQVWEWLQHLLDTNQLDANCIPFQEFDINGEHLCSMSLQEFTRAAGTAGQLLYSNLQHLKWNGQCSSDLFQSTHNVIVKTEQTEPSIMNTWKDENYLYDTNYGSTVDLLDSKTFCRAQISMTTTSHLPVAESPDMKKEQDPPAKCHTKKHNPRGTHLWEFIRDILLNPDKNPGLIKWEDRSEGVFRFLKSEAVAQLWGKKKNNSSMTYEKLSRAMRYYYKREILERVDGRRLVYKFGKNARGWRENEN
How it was run: as §1

SPI1 = SPI1 (Homo sapiens, UniProt P17947 1-270); details: protein: recombinant; tags: N-terminal GST; dsDNA, one strand shown
How it was run: as §1

ELK3 = biological target: T3, ELK3 (Homo sapiens, UniProt P41970 1-407); details: protein: recombinant; tags: N-terminal GST; dsDNA, one strand shown
T3 sequence: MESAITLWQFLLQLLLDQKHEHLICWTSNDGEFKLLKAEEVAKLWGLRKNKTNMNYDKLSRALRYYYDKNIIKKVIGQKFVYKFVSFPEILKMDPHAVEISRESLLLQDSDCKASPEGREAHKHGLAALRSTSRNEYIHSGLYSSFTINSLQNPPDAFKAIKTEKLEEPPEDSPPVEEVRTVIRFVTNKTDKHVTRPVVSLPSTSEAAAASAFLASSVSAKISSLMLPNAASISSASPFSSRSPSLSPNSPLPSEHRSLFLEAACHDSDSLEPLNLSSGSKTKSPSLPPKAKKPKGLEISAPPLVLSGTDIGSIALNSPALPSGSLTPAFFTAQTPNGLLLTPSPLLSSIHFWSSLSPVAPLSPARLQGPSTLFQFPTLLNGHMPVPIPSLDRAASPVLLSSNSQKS
How it was run: as §1

FEV = biological target: T4, FEV (Homo sapiens, UniProt Q99581 1-238); details: protein: recombinant; tags: N-terminal GST; dsDNA, one strand shown
T4 sequence: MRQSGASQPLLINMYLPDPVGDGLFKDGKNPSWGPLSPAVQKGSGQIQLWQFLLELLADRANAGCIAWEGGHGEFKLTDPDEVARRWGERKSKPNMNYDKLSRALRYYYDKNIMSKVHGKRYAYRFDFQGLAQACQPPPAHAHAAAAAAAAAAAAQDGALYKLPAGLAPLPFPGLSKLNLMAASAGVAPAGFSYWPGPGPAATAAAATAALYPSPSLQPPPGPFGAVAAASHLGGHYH
How it was run: as §1

HSF1 = HSF1 (Homo sapiens, UniProt Q00613 1-529); details: protein: recombinant; tags: N-terminal GST; chain copies: 3; dsDNA, one strand shown
How it was run: as §1

ELF4 = ELF4 (Homo sapiens, UniProt Q99607 1-663); details: protein: recombinant; tags: N-terminal GST; dsDNA, one strand shown
How it was run: as §1

ELK4 = biological target: T5, ELK4 (Homo sapiens, UniProt P28324-2 1-405); details: protein: recombinant; tags: N-terminal GST; dsDNA, one strand shown
T5 sequence: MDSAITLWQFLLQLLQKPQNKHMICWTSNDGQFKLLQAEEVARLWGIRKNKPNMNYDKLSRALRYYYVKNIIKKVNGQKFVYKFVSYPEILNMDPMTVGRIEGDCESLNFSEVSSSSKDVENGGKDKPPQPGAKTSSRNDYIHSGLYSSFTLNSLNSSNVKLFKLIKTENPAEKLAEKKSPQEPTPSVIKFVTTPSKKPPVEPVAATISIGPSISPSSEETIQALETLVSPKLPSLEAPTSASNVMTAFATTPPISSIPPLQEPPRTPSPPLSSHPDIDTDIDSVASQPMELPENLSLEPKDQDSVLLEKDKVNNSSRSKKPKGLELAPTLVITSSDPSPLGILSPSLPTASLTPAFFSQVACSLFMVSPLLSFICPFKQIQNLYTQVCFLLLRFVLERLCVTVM
How it was run: as §1

ELF3 = biological target: T6, ELF3 (Homo sapiens, UniProt P78545 1-371); details: protein: recombinant; tags: N-terminal GST; dsDNA, one strand shown
T6 sequence: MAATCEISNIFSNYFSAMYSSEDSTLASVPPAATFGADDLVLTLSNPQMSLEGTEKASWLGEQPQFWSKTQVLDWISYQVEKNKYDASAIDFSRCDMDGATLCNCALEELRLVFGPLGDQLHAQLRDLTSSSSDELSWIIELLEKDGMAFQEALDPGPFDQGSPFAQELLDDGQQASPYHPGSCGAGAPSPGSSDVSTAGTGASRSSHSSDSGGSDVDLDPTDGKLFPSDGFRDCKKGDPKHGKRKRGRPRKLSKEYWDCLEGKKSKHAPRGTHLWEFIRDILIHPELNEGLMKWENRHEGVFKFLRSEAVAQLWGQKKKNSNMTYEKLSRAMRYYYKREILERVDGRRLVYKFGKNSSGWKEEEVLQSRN
How it was run: as §1

ERF = biological target: T7, ERF (Homo sapiens, UniProt P50548 1-548); details: protein: recombinant; tags: N-terminal GST; dsDNA, one strand shown
T7 sequence: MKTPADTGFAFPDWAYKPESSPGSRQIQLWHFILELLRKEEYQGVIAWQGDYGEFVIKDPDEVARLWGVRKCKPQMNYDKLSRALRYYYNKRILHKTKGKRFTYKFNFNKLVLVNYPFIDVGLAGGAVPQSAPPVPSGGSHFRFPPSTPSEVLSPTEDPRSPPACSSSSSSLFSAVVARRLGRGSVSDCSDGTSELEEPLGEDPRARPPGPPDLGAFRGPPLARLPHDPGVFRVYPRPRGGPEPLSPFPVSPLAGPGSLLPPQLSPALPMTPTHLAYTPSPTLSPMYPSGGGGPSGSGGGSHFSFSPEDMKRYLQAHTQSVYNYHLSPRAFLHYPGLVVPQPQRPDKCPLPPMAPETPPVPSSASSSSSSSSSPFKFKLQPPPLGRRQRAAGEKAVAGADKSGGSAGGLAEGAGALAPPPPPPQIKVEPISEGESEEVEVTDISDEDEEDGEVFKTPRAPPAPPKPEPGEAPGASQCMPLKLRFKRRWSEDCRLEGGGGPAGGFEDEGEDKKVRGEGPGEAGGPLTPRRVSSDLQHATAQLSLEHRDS
How it was run: as §1

ETS2 = biological target: T8, ETS2 (Homo sapiens, UniProt P15036 1-469); details: protein: recombinant; tags: N-terminal GST; dsDNA, one strand shown
T8 sequence: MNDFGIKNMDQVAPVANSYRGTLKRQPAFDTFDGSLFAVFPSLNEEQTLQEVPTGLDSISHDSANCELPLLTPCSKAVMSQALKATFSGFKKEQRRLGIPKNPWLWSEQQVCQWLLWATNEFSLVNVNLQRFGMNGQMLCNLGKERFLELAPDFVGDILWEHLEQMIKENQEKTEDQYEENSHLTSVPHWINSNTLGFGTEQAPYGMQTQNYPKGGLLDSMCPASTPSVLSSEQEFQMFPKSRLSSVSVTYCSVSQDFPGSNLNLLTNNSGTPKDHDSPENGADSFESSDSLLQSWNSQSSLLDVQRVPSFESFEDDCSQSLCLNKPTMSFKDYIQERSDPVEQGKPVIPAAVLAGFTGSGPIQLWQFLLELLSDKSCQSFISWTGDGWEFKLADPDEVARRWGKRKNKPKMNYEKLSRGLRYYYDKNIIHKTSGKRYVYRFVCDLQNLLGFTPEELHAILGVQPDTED
How it was run: as §1

ETV7 = biological target: T9, ETV7 (Homo sapiens, UniProt Q9Y603 1-341); details: protein: recombinant; tags: N-terminal GST; dsDNA, one strand shown
T9 sequence: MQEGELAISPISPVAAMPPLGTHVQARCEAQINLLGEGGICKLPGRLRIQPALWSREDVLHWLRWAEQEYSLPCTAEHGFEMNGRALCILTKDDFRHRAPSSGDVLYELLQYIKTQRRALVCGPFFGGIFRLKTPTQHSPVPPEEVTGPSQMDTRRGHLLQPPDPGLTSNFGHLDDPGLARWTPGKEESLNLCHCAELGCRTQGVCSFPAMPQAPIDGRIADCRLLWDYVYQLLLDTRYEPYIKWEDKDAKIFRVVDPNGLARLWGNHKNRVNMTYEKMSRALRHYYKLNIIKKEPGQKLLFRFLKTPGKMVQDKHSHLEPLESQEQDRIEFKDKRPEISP
How it was run: as §1

ETV6 = ETV6 (Homo sapiens, UniProt P41212 1-452); details: protein: recombinant; tags: N-terminal GST; dsDNA, one strand shown
How it was run: as §1

ELF1, sequence (P32519 whole entry): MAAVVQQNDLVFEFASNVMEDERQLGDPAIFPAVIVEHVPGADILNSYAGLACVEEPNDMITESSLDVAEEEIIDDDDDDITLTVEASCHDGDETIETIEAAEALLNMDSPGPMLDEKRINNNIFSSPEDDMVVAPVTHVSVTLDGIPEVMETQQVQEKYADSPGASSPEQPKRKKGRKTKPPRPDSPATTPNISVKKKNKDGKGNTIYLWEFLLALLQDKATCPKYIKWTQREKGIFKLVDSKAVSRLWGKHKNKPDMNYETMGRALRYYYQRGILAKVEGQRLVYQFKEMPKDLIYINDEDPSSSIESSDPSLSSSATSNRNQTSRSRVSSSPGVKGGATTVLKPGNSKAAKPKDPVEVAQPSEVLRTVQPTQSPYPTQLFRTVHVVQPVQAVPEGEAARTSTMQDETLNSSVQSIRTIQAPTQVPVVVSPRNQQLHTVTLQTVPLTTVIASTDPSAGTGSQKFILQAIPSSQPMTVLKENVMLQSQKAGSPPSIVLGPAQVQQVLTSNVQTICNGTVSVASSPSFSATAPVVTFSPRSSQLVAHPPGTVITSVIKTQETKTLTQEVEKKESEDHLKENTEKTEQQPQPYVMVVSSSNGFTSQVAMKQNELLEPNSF
ETV6, sequence (P41212 whole entry): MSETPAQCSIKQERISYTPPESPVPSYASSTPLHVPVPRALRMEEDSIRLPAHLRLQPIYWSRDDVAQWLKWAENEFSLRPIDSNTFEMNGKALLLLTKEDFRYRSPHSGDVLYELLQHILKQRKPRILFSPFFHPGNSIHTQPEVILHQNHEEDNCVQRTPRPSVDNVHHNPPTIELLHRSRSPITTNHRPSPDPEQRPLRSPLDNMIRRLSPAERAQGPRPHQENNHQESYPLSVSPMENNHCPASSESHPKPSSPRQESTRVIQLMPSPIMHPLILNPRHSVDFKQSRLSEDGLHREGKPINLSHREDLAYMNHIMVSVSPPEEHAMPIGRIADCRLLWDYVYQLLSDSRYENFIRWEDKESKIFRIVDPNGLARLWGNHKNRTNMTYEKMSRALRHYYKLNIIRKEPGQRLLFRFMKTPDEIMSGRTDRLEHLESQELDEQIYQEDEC
HSF1, sequence (Q00613 whole entry): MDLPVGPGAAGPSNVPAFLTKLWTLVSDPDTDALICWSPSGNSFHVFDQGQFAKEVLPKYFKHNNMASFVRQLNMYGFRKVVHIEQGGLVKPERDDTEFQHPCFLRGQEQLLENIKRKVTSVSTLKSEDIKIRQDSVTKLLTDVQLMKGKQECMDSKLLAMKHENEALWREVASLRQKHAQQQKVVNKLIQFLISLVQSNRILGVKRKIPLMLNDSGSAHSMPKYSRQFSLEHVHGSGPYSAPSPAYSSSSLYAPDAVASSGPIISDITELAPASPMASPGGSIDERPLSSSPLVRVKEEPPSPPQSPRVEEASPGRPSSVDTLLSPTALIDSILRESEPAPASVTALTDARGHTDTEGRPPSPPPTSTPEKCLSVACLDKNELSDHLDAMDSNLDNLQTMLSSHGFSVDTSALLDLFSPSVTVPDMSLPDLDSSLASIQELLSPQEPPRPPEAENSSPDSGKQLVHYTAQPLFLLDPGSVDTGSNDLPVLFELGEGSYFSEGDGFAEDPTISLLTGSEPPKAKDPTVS
ELF4, sequence (Q99607 whole entry): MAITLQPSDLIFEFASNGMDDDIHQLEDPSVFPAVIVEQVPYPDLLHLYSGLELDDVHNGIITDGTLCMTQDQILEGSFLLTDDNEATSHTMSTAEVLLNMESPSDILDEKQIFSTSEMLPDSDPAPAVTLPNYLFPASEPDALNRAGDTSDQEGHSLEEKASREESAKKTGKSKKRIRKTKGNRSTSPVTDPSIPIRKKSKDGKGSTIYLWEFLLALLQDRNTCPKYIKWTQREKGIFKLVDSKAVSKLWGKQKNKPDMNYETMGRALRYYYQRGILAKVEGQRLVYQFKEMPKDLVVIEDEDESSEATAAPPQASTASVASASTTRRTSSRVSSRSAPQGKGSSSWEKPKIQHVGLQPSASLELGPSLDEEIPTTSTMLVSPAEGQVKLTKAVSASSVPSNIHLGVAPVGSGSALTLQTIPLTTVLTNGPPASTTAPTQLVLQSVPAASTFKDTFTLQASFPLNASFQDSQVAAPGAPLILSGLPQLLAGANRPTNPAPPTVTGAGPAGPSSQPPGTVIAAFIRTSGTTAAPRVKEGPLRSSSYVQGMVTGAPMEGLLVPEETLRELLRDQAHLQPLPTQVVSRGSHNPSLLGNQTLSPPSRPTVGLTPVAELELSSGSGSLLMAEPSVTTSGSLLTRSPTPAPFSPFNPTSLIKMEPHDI

For CGAATG, the binding signal (GABPA) was 1.12 fold enrichment (6-mer frequency, TF over GST control), the binding signal (ELF1) was 1.05 fold enrichment (6-mer frequency, TF over GST control) and the binding signal (EHF) was 1.05 fold enrichment (6-mer frequency, TF over GST control). The binding signal (SPI1) was 1.03 fold enrichment (6-mer frequency, TF over GST control), the binding signal (ELK3) was 1.01 fold enrichment (6-mer frequency, TF over GST control) and the binding signal (FEV) was 1.01 fold enrichment (6-mer frequency, TF over GST control). The binding signal (HSF1) was 1.5 fold enrichment (6-mer frequency, TF over GST control), the binding signal (ELF4) was 1.13 fold enrichment (6-mer frequency, TF over GST control) and the binding signal (ELK4) was 1.07 fold enrichment (6-mer frequency, TF over GST control). The binding signal (ELF3) was 1.12 fold enrichment (6-mer frequency, TF over GST control), the binding signal (ERF) was 1.02 fold enrichment (6-mer frequency, TF over GST control) and the binding signal (ETS2) was 1.14 fold enrichment (6-mer frequency, TF over GST control). For the same sequence, the binding signal (ETV7) was 1.08 fold enrichment (6-mer frequency, TF over GST control) and the binding signal (ETV6) was 1.11 fold enrichment (6-mer frequency, TF over GST control).
